Here are results for seven molecules from PubChem BioAssay.

For some assays here: Entries with a potency or affinity are not part of this list. Activity calls are given as the source filed them.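 How the source made its calls, unless noted: active means calcium signal rise above buffer-control mean plus 5 SD in both duplicates, and also a hit in the primary screen; inactive means the rest.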

Experiment [1] relates to TRPC4 beta (transient receptor potential cation channel C4), mouse. Nature of the experiment: TRPC4 cation channel opening, retest – cell-based, Fluo4 calcium, HEK293 TRPC4beta/mu-opioid, duplicates, 10 µM, confirmation (AID 2426;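 active means fluorescence ratio normalized to control raised more than 50% in primary screen plus both repeat runs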;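 on activation: percent rise of integrated ratio over buffer wells lacking compound which define 0%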). The settings on record: Fluo4 calcium fluorescence, at 10 µM; stronger effect = higher value.
The test system of experiment [2] is transient receptor potential cation channel C4 beta (TRPC4), mouse. Nature of the experiment: TRPC4 cation channel opening, second retest – cell-based, second round, Fluo4, HEK293 TRPC4beta/mu-opioid, 1 µM, confirmation (AID 2461;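 active means primary screen active and over 50% activation in each of two duplicate runs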;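 on activation: 0% = wells without test compound as baseline of integrated fluorescence ratio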). The settings on record: Fluo4 calcium fluorescence, at 1 µM; stronger effect = higher value.
For experiment [3], the system named is TRPC4 (transient receptor potential cation channel C4 beta), mouse. Nature of the experiment: potentiation of DAMGO EC20 TRPC4 response – cell-based, second round, Fluo-4, HEK293 TRPC4beta/mu-opioid, 1 µM, confirmation (AID 2554;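 active means primary screen hit whose fluorescence ratio, in both repeats, exceeds the weak agonist control mean by 3 SD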). The settings on record: DAMGO EC20, Fluo-4 calcium flux, at 1 µM; stronger effect = higher value. On the technique in general: Calcium assays in cells follow changes in intracellular calcium, usually with a dye or a luminescent sensor.

Experiment [4] deals with TRPC4 beta (transient receptor potential cation channel C4), mouse. Put plainly: potentiation of DAMGO EC20 TRPC4 response – cell-based, Fluo-4, HEK293 TRPC4beta/mu-opioid, confirmation (AID 2555;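 active means primary screen hit whose calcium fluorescence ratio, in both repeats, exceeds the weak agonist control mean by 3 SD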). The conditions noted are these: DAMGO EC20, Fluo-4 calcium flux, at 10 µM; stronger effect = higher value.
The target in experiment [5] is Short transient receptor potential channel 4 (Mus musculus) (UniProt Q9QUQ5). Put plainly: blockers of DAMGO-evoked TRPC4 calcium flux – cell-based, Fluo4, HEK293 TRPC4beta/mu-opioid, confirmation (AID 2636;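 active means calcium signal cut by more than 3 SD below the full-agonist control yet still positive, in both repeats and the earlier primary screen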). The settings on record: at 10 µM; stronger effect = higher value.
Experiment [6] has the same target. Nature of the experiment: blockers of DAMGO-evoked TRPC4 calcium flux – cell-based, second round, Fluo4, HEK293 TRPC4beta/mu-opioid, 1 µM, confirmation (AID 2637;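 active means calcium signal ratio cut to more than 3 SD under the fully stimulated control mean yet still positive, in both repeats and the primary screen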). The settings on record: at 1 µM; stronger effect = higher value.
Experiment [7] shares this target. Put plainly: potentiation of DAMGO-evoked TRPC4 calcium signal – cell-based, HEK293 TRPC4/mu-opioid, Fluo-4 calcium, EC20 DAMGO, dose response (AID 434941;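 active means earlier screen potentiator hit that boosts the TRPC4 ion channel at some dose, with a dose response; inactive means no potentiation, no dose response, or not a prior hit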;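 further: calcium entry triggered by an EC20 dose of DAMGO at the co-expressed mu-opioid receptor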).
For experiment [8] the target is unchanged. Nature of the experiment: block of DAMGO-driven TRPC4 calcium entry – cell-based, HEK293 TRPC4/mu-opioid, Fluo-4 calcium, dose response (AID 434942;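 active means primary screen inhibitor hit that blocks the TRPC4 channel at some tested dose, yielding a dose curve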).
Experiment [9] concerns the target Short transient receptor potential channel 6 (Mus musculus) (UniProt Q61143). Put plainly: TRPC6 blockade by TRPC4 inhibitor hits – cell-based, HEK293, membrane potential dye, duplicate, selectivity assay for TRPC4 inhibitor project, confirmation (AID 434948;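 active means active in primary screen and both duplicates, each dropping signal beyond three positive-control SD with fluorescence still positive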). The conditions noted are these: HEK293 TRPC6, membrane potential dye fluorescence, at 10 µM, stimulated with maximal-effect acetylcholine; stronger effect = higher value.

Experiment [10] has the same target. Put plainly: TRPC6 opening by TRPC4 activator hits – cell-based, HEK293, membrane potential dye, duplicate, selectivity assay for TRPC4 activator project, confirmation (AID 434950;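 active means membrane potential signal rise above negative control mean plus 3 SD in both duplicates, also active in the earlier TRPC4 screen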;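 on activation: 0% = buffer only wells and 100% = acetylcholine maximal-effect wells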). The conditions noted are these: HEK293 TRPC6, membrane potential fluorescence, at 10 µM; activation: stronger effect = higher value; outcome: activation.
For experiment [11] the target is unchanged. Nature of the experiment: positive modulators of mouse TRPC6 channel – HEK293 cells, membrane potential dye, duplicate, selectivity assay for TRPC4 potentiator project, confirmation (AID 434952;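 active means compound raising the membrane signal above positive-control mean plus 3 SD in both repeats, and a primary screen hit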). The conditions noted are these: HEK293 TRPC6, membrane potential dye fluorescence, at 10 µM, maximal acetylcholine added after compound; stronger effect = higher value.
For experiment [12], the target named is Short transient receptor potential channel 4 (Mus musculus) (UniProt Q9QUQ5). Put plainly: calcium flux activators in TRPC4/5HT1a cells, counter-screen for TRPC4 activator project, cell-based, second counter screen, HEK293 TRPC4/5HT1a, Fluo-4 (AID 434977).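 On activation: plate controls were assay buffer for no effect and maximal serotonin response for full effect.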 The conditions noted are these: Fluo-4 calcium flux, at 10 µM; stronger effect = higher value.
A short description of experiment [13]: serotonin-gated TRPC4 signal block – cell-based, second counter screen, HEK293 TRPC4/5HT1a, Fluo-4, counter-screen for TRPC4 inhibitor project, confirmation (AID 434978;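 active means primary screen active whose calcium signal fell more than 3 SD beyond the full-serotonin control mean in both duplicate plates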;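 further: serotonin given first at submaximal then at maximal dose after compound preincubation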). The conditions noted are these: Fluo-4 calcium flux, at 10 µM, serotonin added to trigger calcium flux; stronger effect = higher value. (In general: The purpose of a counterscreen is to sort out artefacts and off-target activity.)

Experiment [14] deals with TRPC4 (mouse), co-expressed with 5HT1a in HEK293. Put plainly: enhancement of serotonin-evoked TRPC4 response – cell-based, second counter screen, HEK293 TRPC4/5HT1a, Fluo-4, counter-screen for TRPC4 potentiator project, confirmation (AID 434979;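 active means signal rise over 3 SD above mean of control wells given weak agonist, in both repeats and first screen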). The settings on record: Fluo-4 calcium flux, at 10 µM, serotonin added at its EC20 dose; stronger effect = higher value.
Experiment [15] is described as follows: nonspecific calcium rise without TRPC4 – cell-based, HEK293 mu-opioid receptor line, counter-screen for TRPC4 activator project, confirmation (AID 449723;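 active means hit in primary screen, with calcium signal over 5 SD above buffer well mean in both duplicates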;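 further: counter screen cells carry the mu-opioid receptor alone and lack TRPC4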). The conditions noted are these: HEK293 mu-opioid cells, Fluo-4 calcium fluorescence, at 10 µM; stronger effect = higher value.
The nature of experiment [16]: nonspecific potentiation of DAMGO calcium response – cell-based, HEK293 mu-opioid receptor line, counter-screen for TRPC4 allosteric potentiator project, confirmation (AID 449724;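 active means calcium signal rise more than 3 SD above the low-dose agonist control mean, in both duplicate plates and the primary screen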;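 further: HEK293 cells carrying mu-opioid receptor only with no TRPC4 channel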). The conditions noted are these: HEK293 mu-opioid receptor cells, Fluo-4 calcium flux, at 10 µM, compound added before EC20 DAMGO stimulus; stronger effect = higher value.
A short description of experiment [17]: nonspecific flux increase, KCNQ1-free cells – parental CHO cells, counter-screen for KCNQ1 potentiator project (AID 493006;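 active means duplicate-averaged activation above buffer control mean plus 5 SD of those controls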;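 on activation: fluorescence ratio of max minus min over baseline after K+ and Tl+ depolarization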). The settings on record: parental CHO-K1 cells, FluxOR thallium flux, at 10 µM; stronger effect = higher value.
Experiment [18] has as its target Potassium voltage-gated channel subfamily KQT member 1 (Homo sapiens) (UniProt P51787). Put plainly: enhancement of KCNQ1 channel thallium flux – FluxOR thallium flux, CHO cells, duplicates, confirmation (AID 493007;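 active means potentiation averaged over duplicate wells exceeding buffer-only control mean by more than 3 SD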;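 on outcome: cells depolarized by a potassium plus thallium sulfate stimulus after compound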;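 on potentiation: 0% = buffer-only wells and 100% = R-L3 activator control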). The settings on record: KCNQ1 cell line, FluxOR thallium flux fluorescence, at 10 µM; stronger effect = higher value, % of reference activator effect, buffer zero.

In experiment [19] the target is Potassium voltage-gated channel subfamily KQT member 2 (Rattus norvegicus) (UniProt O88943). Put plainly: KCNQ2 thallium flux enhancement – KCNQ2-CHO-K1 cells, selectivity assay for KCNQ1 potentiator project (AID 493009;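 active means mean duplicate potentiation above the buffer control mean plus 5 SD of buffer wells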;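 further: assay conditions were tuned for KCNQ1 rather than KCNQ2 modulators; signal is max minus min fluorescence divided by baseline after thallium stimulus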). The settings on record: FluxOR thallium flux fluorescence, at 10 µM; stronger effect = higher value, scaled: buffer 0, activator control 100.
Experiment [20] concerns the target Potassium voltage-gated channel subfamily KQT member 1 (Homo sapiens) (UniProt P51787). Put plainly: KCNQ1 activators by electrophysiology – IonWorks patch clamp, KCNQ1-CHO cells, orthogonal assay for KCNQ1 potentiator project, confirmation (AID 493184;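 active means current rise at least 3 SD above the untreated control mean in each of two repeat wells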). The conditions noted are these: automated patch clamp current, at 10 µM; stronger effect = higher value. On the technique in general: The patch-clamp technique gives a direct electrical read-out from membranes.

Short transient receptor potential channel 4 (Mus musculus), sequence (Q9QUQ5 whole entry, looked up): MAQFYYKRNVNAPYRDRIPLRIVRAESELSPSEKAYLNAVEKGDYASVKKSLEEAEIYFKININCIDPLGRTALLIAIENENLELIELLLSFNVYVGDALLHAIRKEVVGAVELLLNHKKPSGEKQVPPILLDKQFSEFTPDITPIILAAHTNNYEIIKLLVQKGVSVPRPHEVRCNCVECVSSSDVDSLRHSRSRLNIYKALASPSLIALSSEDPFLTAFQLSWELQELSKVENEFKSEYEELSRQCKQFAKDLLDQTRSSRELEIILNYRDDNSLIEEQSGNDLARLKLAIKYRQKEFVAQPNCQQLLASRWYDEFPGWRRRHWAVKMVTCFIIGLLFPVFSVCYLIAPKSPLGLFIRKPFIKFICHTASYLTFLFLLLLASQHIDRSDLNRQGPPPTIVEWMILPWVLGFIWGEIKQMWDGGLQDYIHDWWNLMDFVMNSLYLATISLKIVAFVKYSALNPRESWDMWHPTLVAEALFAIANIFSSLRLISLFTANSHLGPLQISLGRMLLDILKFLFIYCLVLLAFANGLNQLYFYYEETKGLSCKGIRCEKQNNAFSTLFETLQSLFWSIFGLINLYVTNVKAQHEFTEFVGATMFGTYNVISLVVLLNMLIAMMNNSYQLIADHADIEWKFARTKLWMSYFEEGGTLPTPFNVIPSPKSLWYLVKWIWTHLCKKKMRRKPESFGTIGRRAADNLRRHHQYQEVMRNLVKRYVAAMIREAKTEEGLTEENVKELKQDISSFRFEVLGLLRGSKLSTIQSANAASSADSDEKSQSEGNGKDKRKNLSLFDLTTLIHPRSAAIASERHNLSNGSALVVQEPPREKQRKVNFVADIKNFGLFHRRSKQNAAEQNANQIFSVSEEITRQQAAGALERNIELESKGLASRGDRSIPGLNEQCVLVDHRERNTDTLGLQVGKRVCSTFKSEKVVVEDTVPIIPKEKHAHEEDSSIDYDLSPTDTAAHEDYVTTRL
Potassium voltage-gated channel subfamily KQT member 2 (Rattus norvegicus), sequence (O88943 whole entry, looked up): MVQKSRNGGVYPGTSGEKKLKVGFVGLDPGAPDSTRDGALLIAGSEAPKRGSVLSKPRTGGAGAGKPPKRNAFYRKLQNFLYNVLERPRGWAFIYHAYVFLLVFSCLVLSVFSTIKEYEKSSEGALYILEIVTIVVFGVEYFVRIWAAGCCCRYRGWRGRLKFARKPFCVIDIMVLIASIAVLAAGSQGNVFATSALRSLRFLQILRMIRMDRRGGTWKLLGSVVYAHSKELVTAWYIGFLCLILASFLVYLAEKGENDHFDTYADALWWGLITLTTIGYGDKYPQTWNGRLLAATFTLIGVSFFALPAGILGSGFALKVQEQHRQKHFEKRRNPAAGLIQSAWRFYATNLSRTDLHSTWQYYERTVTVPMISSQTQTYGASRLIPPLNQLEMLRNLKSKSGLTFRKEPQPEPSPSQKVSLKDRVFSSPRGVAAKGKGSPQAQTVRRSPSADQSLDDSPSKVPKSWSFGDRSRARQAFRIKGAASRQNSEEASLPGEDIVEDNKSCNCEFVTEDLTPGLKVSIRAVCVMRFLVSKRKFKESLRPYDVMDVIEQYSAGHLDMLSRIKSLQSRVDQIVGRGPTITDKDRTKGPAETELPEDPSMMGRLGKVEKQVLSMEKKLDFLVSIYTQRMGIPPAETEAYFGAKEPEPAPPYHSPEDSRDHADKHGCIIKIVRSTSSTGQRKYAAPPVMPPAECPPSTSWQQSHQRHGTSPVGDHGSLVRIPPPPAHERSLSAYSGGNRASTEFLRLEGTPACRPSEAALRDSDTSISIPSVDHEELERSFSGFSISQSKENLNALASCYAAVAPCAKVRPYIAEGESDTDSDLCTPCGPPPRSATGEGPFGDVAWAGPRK
Short transient receptor potential channel 6 (Mus musculus), sequence (Q61143 whole entry, looked up): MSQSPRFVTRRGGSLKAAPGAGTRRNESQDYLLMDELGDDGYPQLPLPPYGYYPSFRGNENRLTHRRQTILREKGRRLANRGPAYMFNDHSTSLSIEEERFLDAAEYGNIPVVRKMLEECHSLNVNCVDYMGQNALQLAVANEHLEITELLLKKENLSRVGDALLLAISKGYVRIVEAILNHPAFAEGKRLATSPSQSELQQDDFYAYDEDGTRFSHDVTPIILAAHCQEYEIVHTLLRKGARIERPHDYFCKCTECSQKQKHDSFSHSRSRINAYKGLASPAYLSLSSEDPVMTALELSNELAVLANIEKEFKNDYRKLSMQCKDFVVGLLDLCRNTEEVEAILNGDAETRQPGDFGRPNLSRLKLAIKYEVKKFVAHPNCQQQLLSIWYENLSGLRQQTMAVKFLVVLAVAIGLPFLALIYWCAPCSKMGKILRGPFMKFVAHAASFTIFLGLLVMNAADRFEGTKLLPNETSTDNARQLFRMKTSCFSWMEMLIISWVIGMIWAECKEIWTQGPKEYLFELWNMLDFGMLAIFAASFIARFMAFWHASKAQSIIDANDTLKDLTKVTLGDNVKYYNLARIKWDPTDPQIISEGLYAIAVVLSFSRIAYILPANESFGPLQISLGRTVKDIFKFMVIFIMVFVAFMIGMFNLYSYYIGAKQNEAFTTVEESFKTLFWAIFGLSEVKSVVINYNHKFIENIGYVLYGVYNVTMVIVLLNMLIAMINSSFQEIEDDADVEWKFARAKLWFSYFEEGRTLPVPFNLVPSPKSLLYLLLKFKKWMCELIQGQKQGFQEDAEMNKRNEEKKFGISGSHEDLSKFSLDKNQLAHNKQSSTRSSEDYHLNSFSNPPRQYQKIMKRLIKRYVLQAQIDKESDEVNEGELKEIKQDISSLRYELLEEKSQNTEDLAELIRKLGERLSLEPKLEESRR
Potassium voltage-gated channel subfamily KQT member 1 (Homo sapiens), sequence (P51787 whole entry, looked up): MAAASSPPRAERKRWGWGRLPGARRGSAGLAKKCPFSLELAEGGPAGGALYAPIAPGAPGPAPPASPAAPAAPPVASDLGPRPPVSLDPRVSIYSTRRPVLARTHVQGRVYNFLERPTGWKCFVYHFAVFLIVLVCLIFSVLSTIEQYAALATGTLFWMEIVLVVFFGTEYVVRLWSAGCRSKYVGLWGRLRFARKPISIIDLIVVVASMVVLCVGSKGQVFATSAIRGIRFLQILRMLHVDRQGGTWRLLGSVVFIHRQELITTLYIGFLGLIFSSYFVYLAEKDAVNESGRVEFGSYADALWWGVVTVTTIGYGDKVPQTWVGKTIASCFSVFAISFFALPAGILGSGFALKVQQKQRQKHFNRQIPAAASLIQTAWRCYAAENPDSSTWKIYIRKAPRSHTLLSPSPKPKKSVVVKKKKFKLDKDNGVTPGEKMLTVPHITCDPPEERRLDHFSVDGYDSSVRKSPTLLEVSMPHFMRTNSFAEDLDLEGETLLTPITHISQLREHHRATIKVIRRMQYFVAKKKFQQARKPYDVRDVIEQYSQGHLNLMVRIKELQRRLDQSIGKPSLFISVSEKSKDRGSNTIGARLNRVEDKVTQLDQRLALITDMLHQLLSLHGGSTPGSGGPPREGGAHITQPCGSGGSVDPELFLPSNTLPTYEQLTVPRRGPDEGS

`O=C(N/N=C/c1cc([N+](=O)[O-])cc(Br)c1O)C12CC3CCC(CC(C3)C1)C2`: the activation in [1] was 82% (active); in experiment [10], 28.5% (active); in [12], 68.6% (active); in [15], 33.8% (active); in experiment [17], 158% (active). The result in experiment [2], in [3], in [4], in experiment [5], in [6] and in [7] was inactive. In addition, the result in experiment [8], in [9], in experiment [11], in experiment [13], in experiment [14] and in experiment [16] was inactive. Moreover, the result in [20] was inactive. Also, the values for the potentiation in experiment [18] and in experiment [19] were 43.5% (active) and 163% (active), respectively.
For the molecule `CCOC(=O)c1oc2ccc(OC)cc2c1NC(=O)CN1CCN(C)CC1`, the outcome in experiment [1], in experiment [2], in [3], in experiment [4], in [5] and in [6] was inactive. For the same molecule, the result in experiment [7], in [8], in experiment [9], in experiment [11], in experiment [13] and in experiment [14] was inactive. Besides, the outcome in experiment [15] and in experiment [16] was inactive. The activation in [10] was 32% (active); in experiment [12], 12.8% (active).
As to `COc1cc(OC)cc(C(=O)N[C@H](C(=O)OCC(=O)NC(C)c2ccccc2)C(C)C)c1` (stereo partly drawn), the activation is 118% (active) in experiment [1], 36% (active) in experiment [10], 85.2% (active) in [12] and 45.3% (active) in experiment [15]. For the same molecule, the result in [2], in experiment [3], in experiment [4], in experiment [5], in experiment [6] and in experiment [7] was inactive. For the same molecule, the result in experiment [8], in experiment [9], in experiment [11], in experiment [13], in [14] and in experiment [16] was inactive. The outcome in experiment [17], in experiment [18], in experiment [19] and in [20] was inactive.
In the case of `O=c1c2cc(Br)ccc2nc(-c2cccc(C(F)(F)F)c2)n1O`, the activation in experiment [1] is 449% (active); in [12], 111% (active); in experiment [15], 60.8% (active); in [17], 808% (active). Moreover, the outcome in experiment [2], in experiment [3], in experiment [4], in experiment [5], in experiment [6] and in [7] was inactive. In addition, the result in experiment [8], in [9], in experiment [10], in experiment [11], in [13] and in [14] was inactive. Further, the outcome in [16] and in experiment [20] was inactive. For the same molecule, the results for the potentiation in experiment [18] and in experiment [19] were 372% (active) and 766% (active), respectively.
In the case of `O=C(NCCc1cccc(Cl)c1)c1ccc(OC2CCN(Cc3ccccn3)CC2)cc1`, the activation in experiment [1] is 69% (active); in experiment [10], 43.5% (active). For the same molecule, the result in [2], in experiment [3], in [4], in [5], in [6] and in experiment [7] was inactive. Besides, the result in experiment [8], in experiment [9], in experiment [11], in experiment [12], in experiment [13] and in experiment [14] was inactive. The result in experiment [15] and in experiment [16] was inactive.
As to `Cc1nc(/N=C(\N)NC(=O)NC2CCCCC2)nc2ccccc12`, the values for the activation in experiment [1], in experiment [2] and in experiment [12] were 99% (active), 66% (active) and 36.2% (active), respectively. The outcome in experiment [3], in experiment [4], in experiment [5], in experiment [6], in experiment [7] and in experiment [8] was inactive. The call in experiment [9], in experiment [10], in [11], in experiment [13], in experiment [14] and in [15] was inactive. Also, in [16], the result was inactive.
For `CC(C)(C)c1ccc(C(=O)NC(=S)NNC(=O)c2cccs2)cc1`, the activation in experiment [1] was 226% (active); in experiment [12], 199% (active); in experiment [15] it was 84.8% (active); in experiment [17] it was 136% (active). In addition, the result in experiment [2], in [3], in experiment [4], in experiment [5], in experiment [6] and in experiment [7] was inactive. In addition, the outcome in [8], in [9], in experiment [10], in experiment [11], in experiment [13] and in experiment [14] was inactive. For the same molecule, the outcome in experiment [16] and in [20] was inactive. Besides, the figures for the potentiation in experiment [18] and in experiment [19] were 97% (active) and 188% (active), respectively.
